Reference: PubChem BioAssay AID1159580 (chemical genetic matrix, 2015)
Hit rate of the full screen: of about 5,500 compounds, about 2,000 (36%) were called active. Inconclusive results (about 18%) are left out. No stated cut-off is given here; in the data, active means normalized growth mostly below about 0.91 (no sharp cut-off); inconclusive means no clear call, values can overlap the other calls; inactive means mostly above about 0.92. The list shows a part of the results.

Assay: chemical genetic growth profiling, strain panel (AID 1159580);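 further: tested at 20 µM; growth read once vehicle control cultures reached saturation at 30 °C; 1 = growth at the plate median or of vehicle wells; lower values mean less growth of the strain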
Details: S. cerevisiae deletion strains, growth OD

Measured: normalized growth

C[C@H]1[C@H](C)CC[C@]2(C(=O)O)CC[C@]3(C)C(=CCC4[C@@]5(C)C[C@@H](O)[C@H](O)[C@@](C)(CO)C5CC[C@]43C)[C@H]12 (stereo not given in full)
active: locus YLR113W, strain HOG1, active compounds read low 0.721
inactive: locus YAL021C, strain ccr4, active compounds read low 0.993 | locus YAL026C, strain drs2, active compounds read low 1.04 | locus YAL030W, strain snc1, active compounds read low 1.02 | locus YBL061C, strain skt5, active compounds read low 1.01 | locus YBR009C, strain hhf1, active compounds read low 1.01 | locus YBR023C, strain chs3, active compounds read low 0.995 | locus YBR171W, strain sec66, active compounds read low 1.04 | locus YBR231C, strain swc5, active compounds read low 1.03 | locus YBR279W, strain paf1, active compounds read low 1.01 | locus YCL011C, strain gbp2, active compounds read low 1.02 | locus YCL016C, strain dcc1, active compounds read low 1.01 | locus YCL061C, strain MRC1, active compounds read low 1.02 | locus YCL069W, strain vba3, active compounds read low 1.03 | locus YCR088W, strain abp1, active compounds read low 1.03 | locus YDL005C, strain med2, active compounds read low 1.03 | locus YDL040C, strain nat1, active compounds read low 1.02 | locus YDR001C, strain nth1, active compounds read low 1.03 | locus YDR069C, strain doa4, active compounds read low 1.02 | locus YDR137W, strain rgp1, active compounds read low 0.982 | locus YDR159W, strain sac3, active compounds read low 0.983 | locus YDR195W, strain ref2 0.945 | locus YDR297W, strain sur2, active compounds read low 1.02 | locus YDR334W, strain swr1, active compounds read low 1.04 | locus YDR335W, strain msn5, active compounds read low 1.02 | locus YDR392W, strain spt3, active compounds read low 0.931 | locus YEL003W, strain gim4, active compounds read low 1.02 | locus YEL037C, strain rad23, active compounds read low 1.03 | locus YEL061C, strain CIN8 (second series), active compounds read low 1.03 | locus YER015W, strain faa2, active compounds read low 1.02 | locus YER016W, strain bim1, active compounds read low 1.02 | locus YER111C, strain swi4, active compounds read low 1.03 | locus YER155C, strain BEM2 (second series), active compounds read low 1 | locus YFR010W, strain ubp6, active compounds read low 1.04 | locus YGL167C, strain pmr1, active compounds read low 1.03 | locus YGL173C, strain kem1, active compounds read low 1.03 | locus YGL227W, strain vid30, active compounds read low 1.04 | locus YGL240W, strain doc1, active compounds read low 0.988 | locus YGL253W, strain hxk2, active compounds read low 1.03 | locus YHR013C, strain ard1, active compounds read low 1.03 | locus YHR027C, strain rpn1, active compounds read low 1.02 | locus YHR030C, strain SLT2, active compounds read low 0.949 | locus YHR079C, strain IRE1, active compounds read low 0.937 | locus YHR142W, strain chs7, active compounds read low 0.996 | locus YJL092W, strain hpr5, active compounds read low 1.04 | locus YJL095W, strain BCK1 (second series), active compounds read low 1.02 | locus YJL095W, strain BCK1, active compounds read low 0.911 | locus YJL115W, strain asf1, active compounds read low 1.02 | locus YJL129C, strain trk1, active compounds read low 1 | locus YJL154C, strain vps35, active compounds read low 1.03 | locus YJL164C, strain tpk1, active compounds read low 0.993 | locus YJL166W, strain qcr8, active compounds read low 0.996 | locus YJL187C, strain SWE1, active compounds read low 1.02 | locus YJR066W, strain TOR1, active compounds read low 0.939 | locus YKL160W, strain elf1, active compounds read low 0.975 | locus YKR026C, strain gcn3, active compounds read low 1.03 | locus YKR091W, strain srl3, active compounds read low 1.02 | locus YLL001W, strain dnm1, active compounds read low 1 | locus YLL026W, active compounds read low 1.01 | locus YLL041C, strain sdh2, active compounds read low 1.02 | locus YLR027C, strain aat2, active compounds read low 1.01 | locus YLR221C, strain rsa3, active compounds read low 0.982 | locus YLR258W, strain gsy2, active compounds read low 1.01 | locus YLR262C, strain YPT6 (second series), active compounds read low 0.975 | locus YLR320W, strain mms22, active compounds read low 1.02 | locus YLR342W, strain FKS1, active compounds read low 1.04 | locus YLR357W, strain rsc2, active compounds read low 1.05 | locus YLR370C, strain arc18, active compounds read low 1.03 | locus YLR384C, strain iki3, active compounds read low 1.03 | locus YML120C, strain ndi1, active compounds read low 0.978 | locus YMR058W, strain fet3, active compounds read low 1.03 | locus YMR125W, strain sto1, active compounds read low 1.05 | locus YMR129W, active compounds read low 1.04 | locus YMR205C, strain PFK2, active compounds read low 1.01 | locus YMR231W, strain pep5, active compounds read low 1.03 | locus YNL071W, strain lat1, active compounds read low 1.02 | locus YNL183C, strain NPR1, active compounds read low 0.894 | locus YNL209W, strain ssb2, active compounds read low 1.03 | locus YNL248C, strain rpa49, active compounds read low 1.03 | locus YNL322C, strain KRE1 (second series), active compounds read low 1.03 | locus YNR049C, strain mso1, active compounds read low 1.03 | locus YOR001W, strain rrp6, active compounds read low 0.973 | locus YOR070C, strain gyp1, active compounds read low 1.01 | locus YOR080W, strain dia2, active compounds read low 1.03 | locus YOR083W, strain WHI5, active compounds read low 0.984 | locus YOR106W, strain vam3, active compounds read low 0.981 | locus YOR231W, strain MKK1, active compounds read low 0.973 | locus YOR265W, strain rbl2, active compounds read low 1.02 | locus YOR270C, strain vph1, active compounds read low 1.03 | locus YOR290C, strain snf2, active compounds read low 0.968 | locus YPL051W, strain arl3, active compounds read low 0.974 | locus YPL078C, strain atp4, active compounds read low 1 | locus YPL106C, strain sse1, active compounds read low 1.01 | locus YPL240C, strain hsp82, active compounds read low 1.03 | locus YPL256C, strain CLN2, active compounds read low 0.963
